Records with an inconclusive call do not appear. Where a call stands in place of a potency, no number is given. The source made the active and inactive calls. Calls come from the whole dose curve; as a rule, active = well fitted cell-killing curve with a large enough effect; inconclusive = small, poorly fitted or top-dose-only effect; inactive = no such curve, though single readings can be large or run the other way.

This is an account of results in PubChem BioAssay (NCATS).
Potency is the fitted concentration of half-maximal effect.

This test in a line: qHTS of pediatric cancer cell lines to identify multiple opportunities for drug repurposing: Primary screen for NB-EBc1 cells (AID 1347095). To be noted: NB-EBc1 neuroblastoma viability, CellTiter-Glo luminescence, 48 h; series mostly up to 46 µM. The source says: Drug repurposing or repositioning has been offered as a strategy for drug development in oncology programs. This approach has special potential for childhood cancers and other rare or orphan diseases, where the expected return on new drug development has been a disincentive to pharmaceuticals. […] In this project we exploit the poly-pharmacology of drugs to discover new indications via phenotypic screening of a panel of 19 well-characterized cell lines derived from solid tumors seen in children and adolescents. The goal is to identify approved drugs with previously unrecognized anticancer properties that has the potential to reveal new mechanisms and biological processes involved in carcinogenesis or drug resistance. We employed a titration-based paradigm (quantitative high-throughput screening or qHTS), where all compounds were tested at multiple concentrations for their effect on cell viability. Concentration-response curves (CRCs) were derived directly from the primary screen, and both potency and efficacy values were used to identify compounds with robust bioactivity profiles. We screened the NIH Chemical Genomics Center (NCGC) Pharmaceutical Collection (NPC) and Mechanism Interrogation Plate (MIPE) small molecule collections of approved and investigational compounds against these cell lines; and measured metabolically active cells after 48 hours of compound treatment as a proxy for cell viability. […] Assay Submitter: Nathalia J. Martinez, National Center for Advancing Translational Sciences, National Institutes of Health, Rockville, MD, USA; email: natalia.martinez@nih.gov Shen, M et al. Quantitative high-throughput phenotypic screening of pediatric cancer cell lines identifies multiple opportunities for drug repurposing. Oncotarget 2017 Dec 19;9(4):4758-4772. PMID 29435139.
The cells were obtained from University of North Carolina (UNC), Pediatric Preclinical Testing Program (PPT), and Coriell Institute (CI). qHTS cell viability assay: Cells were assayed in growth media at a density of 500-1,000 cells/well. Five microliters of cells were dispensed into 1,536-well, white, solid-bottom, TC-treated plates (Greiner Bio One) using a multidrop dispenser and incubated at 37 degrees C, 5% CO2, under a humidified atmosphere for 5 hours. Twenty-three nanoliters of compounds and controls (neutral control DMSO or positive control bortezomib at final concentration of 2.3 µM) were subsequently transferred by Kalypsys pintool. For primary screens, the MIPE collection was tested at 11-point dilutions (final concentrations range from 0.78 nM to 46 µM) and the NPC collection at 8-point dilutions (final concentrations range from 0.59 nM to 46 µM). Compounds tested in follow-up screens were assayed at 11-point dilutions. Cells were incubated for 48 hours, followed by addition of 3 µL of CellTiter-Glo (Promega). After a 15 min incubation at room temperature, samples were analyzed for luminescence intensity using a ViewLux High-throughput CCD imager equipped with clear filters.
In the case of `CO[C@H]1/C=C\O[C@@]2(C)Oc3c(C)c(O)c4c(O)c(c5c(nc6cc(C)ccn65)c4c3C2=O)NC(=O)C(C)=CC=C[C@H](C)[C@H](O)[C@@H](C)[C@@H](O)[C@@H](C)[C@H](OC(C)=O)[C@H]1C`, the Potency result is “inactive”.

Turning to `COc1cc(Nc2nc3ccccc3nc2NS(=O)(=O)c2ccc(NC(=O)c3ccc(C)c(OC)c3)cc2)cc(OC)c1`, the Potency was 26.4 µM (active).

Take `OC[C@H]1O[C@@H](O[C@H]2[C@@H](O)[C@@](O)(CO)O[C@@H]2CO)[C@H](O)[C@@H](O)[C@@H]1O`: the Potency result was “inactive”.

`CC(C)(CO)[C@@H](O)C(=O)NCCC(=O)O`: the Potency result is “inactive”.

With `Nc1ncnc2c1ncn2[C@@H]1O[C@H](CO)[C@@H](O)[C@@H]1O`, the Potency is 3.32 µM (active).

For `O=S(=O)(NCCNCC=Cc1ccc(Br)cc1)c1cccc2cnccc12`, the Potency was 16.6 µM (active).

In the case of `CN1CCc2c(n(Cc3ccc(C(=O)NO)cc3)c3ccccc23)C1`, the Potency was 16.6 µM (active).

Regarding `COc1nccc(-c2c(-c3ccc(F)cc3)ncn2C2CCNCC2)n1`, the Potency result was “inactive”.

Turning to `CN1CCN(c2cccc(Nc3nc4c(-c5ccc(S(C)(=O)=O)cc5)cccn4n3)c2)CC1`, the Potency entry is “inactive”.

In the case of `Cc1ccc(C(=O)N(CCCN)[C@@H](c2nc3cc(Cl)ccc3c(=O)n2Cc2ccccc2)C(C)C)cc1`, the Potency is 0.001 µM (active).

Regarding `COc1cc2ncn(-c3cc(OCc4ccccc4S(C)(=O)=O)c(C#N)s3)c2cc1OC`, the Potency entry was “inactive”.

Take `COc1nccc(-c2c(-c3ccc(F)cc3)ncn2C2CCC(O)CC2)n1` (stereo not given): the Potency result was “inactive”.

For the compound `NC(=O)c1ccc(N(C(N)=O)c2c(F)cccc2F)nc1-c1ccc(F)cc1F`, the Potency entry was “inactive”.

With `CCCCC(C=O)NC(=O)C(CC(C)C)NC(=O)OCc1ccccc1` (stereo not given), the Potency result was “inactive”.

For `CN[C@@H]1CN(c2ccc3c(=O)c(C(=O)O)cn(-c4nccs4)c3n2)C[C@@H]1OC`, the Potency is 0.407 µM (active).

As to `C=CCc1cccc(C=NNC(=O)CN2CCN(Cc3ccccc3)CC2)c1O`, the Potency was 5.9 µM (active).

Consider `O=C(O)CCC=CCC[C@@H]1[C@H](N2CCCCC2)[C@@H](O)C[C@@H]1OCc1ccc(-c2ccccc2)cc1`, for which the Potency entry is “inactive”.

As for `CN(C)N=Nc1nc[nH]c1C(N)=O`, the Potency result is “inactive”.

Take `CCCCC(C)(C)[C@H](O)C=C[C@H]1[C@H](O)CC(=O)[C@H]1CC=CCCCC(=O)O`: the Potency was 5.26 µM (active).

As to `CC(C)CN(C[C@H](O)[C@H](Cc1ccccc1)NC(=O)O[C@H]1CCOC1)S(=O)(=O)c1ccc(N)cc1`, the Potency entry is “inactive”.

Turning to `Nc1ncnc2c1c(-c1cccc(OCc3ccccc3)c1)cn2C1CC(CN2CCC2)C1` (stereo not given), the Potency is 10.5 µM (active).

Turning to `NCc1c[nH]c(=S)n1[C@H]1CCc2c(F)cc(F)cc2C1`, the Potency is 23.5 µM (active).

With `CN(C)CCOc1cc(-c2cn[nH]c2)ccc1NC(=O)C1COc2ccccc2O1` (stereo not given), the Potency result was “inactive”.

As for `COc1ccc(Cn2ccc3ccc(C(=O)NO)cc32)cc1`, the Potency is 8.33 µM (active).

For the compound `CCNC(=O)Nc1ccc(Oc2ncnc(N)c2C=NOC)cc1Cl`, the Potency was 2.64 µM (active).

On to `CN1[C@H]2CC[C@H]1CC(OC(=O)c1c[nH]c3ccccc13)C2` (stereo not given in full), for which the Potency entry was “inactive”.

Take `CN[C@@H](C)[C@H]1[C@H](O)C[C@@]2(C)[C@@H]3CC[C@H]4C(C)(C)[C@@H](NC)CC[C@@]45C[C@@]35CC[C@]12C`: the Potency result is “inactive”.

For the compound `NC1(C(=O)N[C@@H](CCO)c2ccc(Cl)cc2)CCN(c2ncnc3[nH]ccc23)CC1`, the Potency is 5.26 µM (active).

Regarding `Cc1c(C(=O)Nc2ccc(N3C[C@@H](C)O[C@@H](C)C3)nc2)cccc1-c1ccc(OC(F)(F)F)cc1`, the Potency is 14.8 µM (active).

On to `CCN1CCC(n2cc(CNc3cc(Cl)c4ncc(C#N)c(Nc5ccc(F)c(Cl)c5)c4c3)nn2)CC1`, for which the Potency is 23.5 µM (active).

As for `C[C@@H](O[C@H]1OCCN(Cc2n[nH]c(=O)[nH]2)[C@@H]1c1ccc(F)cc1)c1cc(C(F)(F)F)cc(C(F)(F)F)c1`, the Potency was 23.5 µM (active).

For the compound `Cn1c(=O)c(Oc2ccc(F)cc2F)cc2cnc(NC3CCOCC3)nc21`, the Potency entry was “inactive”.

On to `COc1nc(C)cnc1NS(=O)(=O)c1cccnc1-c1ccc(-c2nnco2)cc1`, for which the Potency entry was “inactive”.

Consider `O=C(O)C1=CO[C@@H](O[C@@H]2O[C@H](CO)[C@H](O)[C@H](O)[C@H]2O)[C@@H]2C(CO)=CC[C@H]12`, for which the Potency entry is “inactive”.

Regarding `COc1ccc(C=CC(=O)Nc2ccccc2C(=O)O)cc1OC`, the Potency entry was “inactive”.

With `CCC(=C(CC)c1ccc(O)cc1)c1ccc(O)cc1`, the Potency is 5.9 µM (active).

Regarding `Cc1cc(CS(=O)(=O)c2ccccc2)cc(OCc2ccc(CN3CCC[C@H]3CO)cc2)c1`, the Potency entry was “inactive”.

Consider `CC(=O)OCC(=O)[C@@]12OC(C)(C)O[C@H]1C[C@H]1[C@@H]3C[C@H](F)C4=CC(=O)C=C[C@]4(C)[C@@]3(F)[C@@H](O)C[C@@]12C`, for which the Potency entry is “inactive”.

`CN(C)CC[C@H](CSc1ccccc1)Nc1ccc(S(=O)(=O)NC(=O)c2ccc(N3CCN(Cc4ccccc4-c4ccc(Cl)cc4)CC3)cc2)cc1[N+](=O)[O-]`: the Potency is 0.0418 µM (active).

Consider `CNC1[C@H](O)C(O[C@@H]2C(O)C(O[C@H]3O[C@H]([C@@H](C)NC)CC[C@H]3N)[C@@H](N)C[C@H]2N)OC[C@]1(C)O` (stereo not given in full), for which the Potency result was “inactive”.
